Where “and” joins values, the source holds several entries; their conditions need not be identical. Identical values can stand only once. In all, about 5,500 compounds went through this assay and about 2,000 (36%) were called active. Roughly 18% stayed inconclusive and do not appear here. Cut-off read from the data, not from the text of the source: active = normalized growth mostly below about 0.91 (no sharp cut-off); inconclusive = no clear call, values can overlap the other calls; inactive = mostly above about 0.92. The list shows a part of the results.
Test: chemical genetic growth profiling, strain panel (AID 1159580);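 note: tested at 20 µM; growth read once vehicle control cultures reached saturation at 30 °C; 1 = growth at the plate median or of vehicle wells; lower values mean less growth of the strain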
Conditions: S. cerevisiae deletion strains, growth OD

Measured: normalized growth

COc1cc(OC)c2ccc(=O)oc2c1
inactive: locus YAL013W, strain DEP1, hits give low values 1.01 | locus YAL021C, strain ccr4, hits give low values 1 | locus YAL026C, strain drs2, hits give low values 0.964 | locus YAL030W, strain snc1, hits give low values 0.976 | locus YBL061C, strain skt5, hits give low values 0.966 | locus YBR009C, strain hhf1, hits give low values 0.935 | locus YBR021W, strain FUR4, hits give low values 0.949 | locus YBR023C, strain chs3, hits give low values 0.964 | locus YBR171W, strain sec66, hits give low values 0.972 | locus YBR229C, strain ROT2, hits give low values 1.01 | locus YBR231C, strain swc5, hits give low values 0.963 | locus YBR279W, strain paf1, hits give low values 0.973 | locus YCL011C, strain gbp2, hits give low values 0.962 | locus YCL016C, strain dcc1, hits give low values 0.968 | locus YCL029C, strain bik1, hits give low values 1 | locus YCL061C, strain MRC1, hits give low values 0.974 | locus YCL069W, strain vba3, hits give low values 0.992 | locus YCR088W, strain abp1, hits give low values 0.984 | locus YDL005C, strain med2, hits give low values 0.987 | locus YDL035C, strain GPR1, hits give low values 0.99 | locus YDL040C, strain nat1, hits give low values 0.974 | locus YDL074C, strain BRE1, hits give low values 0.979 | locus YDL101C, strain DUN1, hits give low values 1.01 | locus YDL134C, strain PPH21, hits give low values 0.992 | locus YDL185W, strain tfp1, hits give low values 0.982 | locus YDL192W, strain arf1, hits give low values 0.988 | locus YDR001C, strain nth1, hits give low values 0.975 | locus YDR069C, strain doa4, hits give low values 0.951 | locus YDR101C, strain arx1, hits give low values 0.994 | locus YDR137W, strain rgp1, hits give low values 0.922 | locus YDR150W, strain NUM1, hits give low values 1 | locus YDR159W, strain sac3, hits give low values 0.971 | locus YDR162C, strain NBP2, hits give low values 1 | locus YDR297W, strain sur2, hits give low values 0.978 | locus YDR318W, strain mcm21, hits give low values 1 | locus YDR334W, strain swr1, hits give low values 0.962 | locus YDR335W, strain msn5, hits give low values 0.974 | locus YDR388W, hits give low values 1.01 | locus YDR502C, strain sam2, hits give low values 0.989 | locus YEL003W, strain gim4, hits give low values 0.973 | locus YEL037C, strain rad23, hits give low values 0.961 | locus YEL061C, strain CIN8 (second series), hits give low values 0.964 | locus YEL061C, strain CIN8, hits give low values 1 | locus YER015W, strain faa2, hits give low values 0.973 | locus YER016W, strain bim1, hits give low values 0.975 | locus YER110C, hits give low values 0.983 | locus YER111C, strain swi4, hits give low values 0.965 | locus YER155C, strain BEM2, hits give low values 0.999 | locus YER167W, strain BCK2, hits give low values 1.02 | locus YFR010W, strain ubp6, hits give low values 0.951 | locus YGL078C, strain dbp3, hits give low values 0.995 | locus YGL086W, strain mad1, hits give low values 1 | locus YGL167C, strain pmr1, hits give low values 0.965 | locus YGL173C, strain kem1, hits give low values 0.945 | locus YGL227W, strain vid30, hits give low values 0.974 | locus YGL248W, strain PDE1, hits give low values 1.01 | locus YGL253W, strain hxk2, hits give low values 0.974 | locus YGR078C, strain PAC10, hits give low values 0.989 | locus YGR135W, strain pre9, hits give low values 0.977 | locus YGR229C, strain SMI1, hits give low values 0.993 | locus YGR252W, strain gcn5, hits give low values 0.846 | locus YHR013C, strain ard1, hits give low values 0.944 | locus YHR027C, strain rpn1, hits give low values 0.981 | locus YHR030C, strain SLT2, hits give low values 1.01 and 0.997 | locus YHR079C, strain IRE1 (second series), hits give low values 1.01 | locus YHR079C, strain IRE1, hits give low values 0.989 | locus YHR094C, strain hxt1, hits give low values 1 | locus YHR129C, strain ARP1, hits give low values 1.01 | locus YHR142W, strain chs7, hits give low values 0.955 | locus YHR200W, strain rpn10, hits give low values 0.988 | locus YIL066C, strain RNR3, hits give low values 1.01 | locus YIL073C, strain SPO22, hits give low values 0.982 | locus YIL125W, strain kgd1, hits give low values 1 | locus YIR030C, strain dcg1, hits give low values 1 | locus YJL092W, strain hpr5, hits give low values 0.972 | locus YJL095W, strain BCK1 (second series), hits give low values 0.98 | locus YJL095W, strain BCK1, hits give low values 0.985 and 1.01 | locus YJL115W, strain asf1, hits give low values 0.969 | locus YJL129C, strain trk1, hits give low values 0.995 | locus YJL134W, strain LCB3, hits give low values 1.01 | locus YJL154C, strain vps35, hits give low values 0.984 | locus YJL164C, strain tpk1, hits give low values 0.962 | locus YJL166W, strain qcr8, hits give low values 0.945 | locus YJL168C, strain set2, hits give low values 1 | locus YJL187C, strain SWE1 (second series), hits give low values 1.01 | locus YJL187C, strain SWE1, hits give low values 0.97 | locus YJR043C, strain POL32, hits give low values 0.993 | locus YJR066W, strain TOR1, hits give low values 0.958
active: locus YDR195W, strain ref2 1.19 [resistant] | locus YDR392W, strain spt3, hits give low values 0.736 | locus YER155C, strain BEM2 (second series), hits give low values 0.661 | locus YGL240W, strain doc1, hits give low values 0.868

— PubChem BioAssay AID1159580 (chemical genetic matrix, 2015)
